This passage reports corrected activity, negative = more killing and z-score results from PubChem BioAssay AID1508625 (Wald Lab, School of Medicine, Case Western Reserve …, 2021).

This assay is described as follows: small molecules boosting NK-mediated OVCAR3 lysis – imaging, primary NK cells, calcein-AM imaging, primary screen (AID 1508625).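 Also: compound given to NK cells 16 h before adding targets at 1.5 to 1 ratio.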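 As to z-score: more negative robust z means stronger NK killing of tumor cells.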 The conditions noted are these: OVCAR3 lysis by primary NK cells, at 5 µM; z-score: measured here: robust Z-score, single-point normalisation.

As to `O=C(Nc1nc(-c2ccc([N+](=O)[O-])cc2)cs1)c1ccccc1F`, the corrected activity, negative = more killing was -1.2% and the z-score was -0.252.

Take `CCCCN(C)C(=O)c1cc2c(=O)n3cccc(C)c3nc2s1`: the corrected activity, negative = more killing is -6.29% and the z-score is -1.78.

Consider `CCOc1ccc2nc(NC(=O)CCC(=O)OCC(F)(F)F)sc2c1`, for which the corrected activity, negative = more killing is -3.74% and the z-score was -1.41.

`CN1C(=O)C(=O)C(=C(O)c2ccc(Br)cc2)C1c1ccccc1` (configuration not stated): the corrected activity, negative = more killing is -1.99% and the z-score is -0.867.

Turning to `Cc1ccc(Cl)cc1N1C(=O)CN(Cc2cccs2)C1=S`, the corrected activity, negative = more killing was -2.1% and the z-score was -0.567.

Consider `O=C1OC(c2cccc(Cl)c2)=NC1=Cc1ccc(Br)o1`, for which the corrected activity, negative = more killing was -4.19% and the z-score is -1.78.

For `COc1ccccc1CNC(=O)c1sc2ncnc(N3CCOCC3)c2c1C`, the corrected activity, negative = more killing was -0.847% and the z-score is -0.308.

In the case of `COC(=O)c1ccc(COC(=O)c2ccncc2)cc1`, the corrected activity, negative = more killing was -0.707% and the z-score was -0.393.

Turning to `O=C(C=Cc1ccc([N+](=O)[O-])cc1)NC(=S)NN1CCOCC1`, the corrected activity, negative = more killing is -5.28% and the z-score is -1.68.

For `Cc1cc(OCCCN2CCCCCC2)ccc1[N+](=O)[O-]`, the corrected activity, negative = more killing is 0.702% and the z-score was 0.391.

As to `Cc1cccn2c(=O)c3cc(C(=O)N4CCCCCC4)sc3nc12`, the corrected activity, negative = more killing was -6.34% and the z-score was -1.8.

Consider `O=[N+]([O-])c1ccc(OCCCN2CCNCC2)cc1`, for which the corrected activity, negative = more killing was -3.62% and the z-score was -2.02.

On to `COc1ccc(C)cc1NC(=O)c1sc2nc(C)nc(N3CCCCC3C)c2c1C` (configuration not stated), for which the corrected activity, negative = more killing was -3.27% and the z-score is -1.75.

In the case of `COc1ccc(Cn2c(=S)[nH]c3cc(C(=O)N4CCCCC4)ccc3c2=O)cc1`, the corrected activity, negative = more killing was -8.39% and the z-score is -2.67.

In the case of `CCOc1ccc(C2C(N3C(=O)c4cccc([N+](=O)[O-])c4C3=O)C(=O)N2c2cc(Cl)ccc2C)cc1` (configuration not stated), the corrected activity, negative = more killing was -3.8% and the z-score is -1.18.

Turning to `CCC1=NN(C(=O)c2cccc(Cl)c2)C(O)(C(F)(F)F)C1` (configuration not stated), the corrected activity, negative = more killing is -2.2% and the z-score is -0.839.

Regarding `O=C(Nc1ccc(N2CCN(Cc3ccccc3Cl)CC2)cc1)c1ccco1`, the corrected activity, negative = more killing is 1.61% and the z-score is 0.895.

With `COc1cc2nc(SCC(=O)Nc3cc(C(F)(F)F)ccc3Cl)n(Cc3ccco3)c(=O)c2cc1OC`, the corrected activity, negative = more killing is -3.79% and the z-score was -1.

On to `Cc1cccc(OCC(=O)N2CCN(S(C)(=O)=O)CC2)c1`, for which the corrected activity, negative = more killing is -2.23% and the z-score was -0.994.

Turning to `COc1ccc2c(c1OC)C(=O)OC2CC(=O)c1ccc(C)cc1` (configuration not stated), the corrected activity, negative = more killing was -8.12% and the z-score was -1.71.

For `COC(=O)c1ccc(-n2nnnc2SCC(=O)Nc2ccc(F)cc2)cc1`, the corrected activity, negative = more killing is -6.69% and the z-score was -2.

Turning to `COc1ccccc1OCC(=O)N=Nc1c(O)[nH]c2c(C)cc(Br)cc12`, the corrected activity, negative = more killing was -2.87% and the z-score is -1.13.

On to `Cc1cc(Nc2cccc(C(=O)O)c2)n2ncnc2n1`, for which the corrected activity, negative = more killing is 1.47% and the z-score was 0.457.

Turning to `N#Cc1cc2c(N)c(C(=O)Nc3ccccc3Oc3ccccc3)sc2nc1N`, the corrected activity, negative = more killing is 0.0831% and the z-score was 0.0248.

Turning to `Cc1ccc2nc(NC(=O)COC(=O)c3ccc(Br)o3)sc2c1`, the corrected activity, negative = more killing is -3.82% and the z-score was -1.44.

With `Cc1cc(C)c(C=Nc2ccc(-c3ccccc3[N+](=O)[O-])cc2)c(C)c1`, the corrected activity, negative = more killing was -4.49% and the z-score is -1.91.

For `O=C1C2C3CC(C(Br)C3Br)C2C(=O)N1c1cccc2ccccc12` (configuration not stated), the corrected activity, negative = more killing was -3.98% and the z-score is -1.41.

For the molecule `COC(=O)c1ccc(C)c(NC(=O)c2ccc(C3SCC(=O)N3Cc3ccccc3)cc2)c1` (configuration not stated), the corrected activity, negative = more killing was -5.82% and the z-score is -2.22.

For `COc1ccc(NC(=O)NCc2ccncc2)cc1`, the corrected activity, negative = more killing was -2.54% and the z-score is -1.41.

Turning to `O=C(c1oc(=O)c2ccccc2c1-c1ccccc1)N(CCc1ccccc1)Cc1ccccc1`, the corrected activity, negative = more killing is -5.06% and the z-score was -1.24.

As to `O=C(Nc1ccc2c(c1)OCCO2)c1cc2cc3ccc(Cl)cc3nc2o1`, the corrected activity, negative = more killing was -3.48% and the z-score was -0.854.

`CCOc1ccc(-n2c(SCC(=O)Nc3ccc(C)cc3)nc3c([nH]c4ccccc43)c2=O)cc1`: the corrected activity, negative = more killing is -5.11% and the z-score is -1.27.

Take `CC(=O)C1C(=O)CC(c2ccccc2)CC1=O` (configuration not stated): the corrected activity, negative = more killing is -5.17% and the z-score was -2.04.

With `COc1cc(OC)cc(C(=O)N2CCN(C3CCC(C)CC3)CC2)c1` (configuration not stated), the corrected activity, negative = more killing was -1.69% and the z-score was -0.755.

On to `COC(=O)c1sc(N2C(=O)C(=O)C(=C(O)c3ccc(Cl)cc3)C2c2ccc(C)cc2)nc1C` (configuration not stated), for which the corrected activity, negative = more killing was -3.82% and the z-score was -1.66.

For the molecule `O=c1c(=Nc2ccccc2O)c(=O)c2ccccc12`, the corrected activity, negative = more killing is -2.51% and the z-score was -0.945.

`CCOc1ccc(-n2c(SCc3ccccc3Cl)nc3c(c2=O)SCC3)cc1`: the corrected activity, negative = more killing was -3.11% and the z-score is -0.774.

As to `Cc1cc(NC(=O)CSc2nc3ccc(Br)cc3c3nc4ccccc4n23)no1`, the corrected activity, negative = more killing is -5.14% and the z-score is -1.36.

For the molecule `COc1ccc(OCCCN2CCc3ccccc3C2)cc1`, the corrected activity, negative = more killing is -4.65% and the z-score was -2.58.

Regarding `CC(C(=O)NCCC1=CCCCC1)c1ccc([N+](=O)[O-])cc1` (configuration not stated), the corrected activity, negative = more killing was -0.521% and the z-score is -0.29.

For the molecule `CCCC(=O)Nc1cc(-c2nc3ccc(C)cc3o2)ccc1Cl`, the corrected activity, negative = more killing was -2.67% and the z-score is -1.43.

For the molecule `C=CCn1c(COc2cccc3cccnc23)nnc1SCC(=O)OC`, the corrected activity, negative = more killing was -7.09% and the z-score was -2.01.

Consider `O=C(Nc1ccc(Oc2ccccc2)cc1)c1nn(-c2ccc(Cl)cc2)c(=O)c2ccccc12`, for which the corrected activity, negative = more killing is -3.15% and the z-score was -1.69.

As for `CCOc1cc(C=c2sc3nc4ccccc4n3c2=O)ccc1O`, the corrected activity, negative = more killing is -2.97% and the z-score was -1.26.

As to `CSC1CCCCC1(O)CSc1nc2ccccc2o1` (configuration not stated), the corrected activity, negative = more killing was -4.44% and the z-score was -1.67.

As to `Cc1ccc(-c2sc3nc(-c4ccccc4)ccc3c2N)c(C)c1`, the corrected activity, negative = more killing was -3.23% and the z-score is -1.23.
